# Compound activity: PubChem BioAssay, National Center for Advancing Translational Sciences (NCATS)
# HTT cytoprotect: protects HTT-Q103 PC12 cells, measured by ATP | PC12 HTT-Q103 induced, cytoprotection, ATP luminescence, 40 h | Potency, µM (titrated, usually from 56.4 µM), without a hit: cytoprotection (ATP increase), most hits filed as activators | 230,000 tested, 0.14% active | AID 1471; also: % of control where 0% means no effect; nearly all actives have a fitted effect of over 45% in size
#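 Huntington model: PC12 line, ecdysone-inducible HTTQ103 exon1–GFP, tebufenozide 100 nM. Test articles in a dose series. Endpoint luminescence from cellular ATP.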
# JMJD2E inh: blocks human JMJD2E demethylase activity. AID 2147. 230,000 tested, 1.6% active. Potency, µM (highest dose often 57.1 µM), for the others: top-dose activity change, negative = inhibition, hits mostly inhibitors. JMJD2E catalytic domain, FDH-coupled NADH fluorescence (FDH is formaldehyde dehydrogenase);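 also: 0% = wells with enzyme and -100% = buffer wells without enzyme; nearly all actives have a fitted effect of over 50% in size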
# L3MBTL1 inh: blocks human L3MBTL1 | Q9Y468 | AlphaScreen L3MBTL1–H3K9me1 peptide binding | Potency, µM (top dose mostly 57.1 µM), for the others: top-dose activity, negative = inhibition, hits mostly inhibitors | 230,000 tested, 0.66% active | AID 485360; also: % is scaled to controls: 0 for no effect and ±100 for the full control effect; nearly all actives have a fitted effect of over 60% in size
# Target sequence (Q9Y468 whole entry, looked up): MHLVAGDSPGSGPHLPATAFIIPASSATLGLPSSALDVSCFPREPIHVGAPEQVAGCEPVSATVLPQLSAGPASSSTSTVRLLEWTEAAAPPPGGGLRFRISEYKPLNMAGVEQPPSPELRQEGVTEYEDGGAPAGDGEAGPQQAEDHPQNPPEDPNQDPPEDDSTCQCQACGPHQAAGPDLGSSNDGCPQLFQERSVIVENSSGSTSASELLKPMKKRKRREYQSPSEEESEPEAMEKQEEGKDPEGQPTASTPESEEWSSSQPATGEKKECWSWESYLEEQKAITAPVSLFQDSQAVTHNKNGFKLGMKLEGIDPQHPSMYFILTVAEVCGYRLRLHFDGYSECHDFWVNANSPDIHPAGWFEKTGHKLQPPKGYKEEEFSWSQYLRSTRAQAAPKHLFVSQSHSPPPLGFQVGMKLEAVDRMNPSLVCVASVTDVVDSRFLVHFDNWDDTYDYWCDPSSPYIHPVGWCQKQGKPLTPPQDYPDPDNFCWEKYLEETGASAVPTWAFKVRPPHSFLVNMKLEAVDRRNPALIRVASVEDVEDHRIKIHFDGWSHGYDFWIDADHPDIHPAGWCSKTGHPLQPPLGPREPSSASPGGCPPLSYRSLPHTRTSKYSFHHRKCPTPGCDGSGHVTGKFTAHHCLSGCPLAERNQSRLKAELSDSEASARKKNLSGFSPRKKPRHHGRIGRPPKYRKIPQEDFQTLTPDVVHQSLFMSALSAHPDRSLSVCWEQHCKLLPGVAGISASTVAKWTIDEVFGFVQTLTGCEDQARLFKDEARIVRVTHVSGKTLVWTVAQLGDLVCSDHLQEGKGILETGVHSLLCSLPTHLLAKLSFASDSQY
#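 Read-out is AlphaScreen signal from streptavidin donor and nickel chelate acceptor beads (10 ug/mL final each) bridging L3MBTL1 (50 nM) and biotinylated K9-monomethylated H3(1-15) peptide (75 nM), after 30 min compound exposure at room temperature.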
# HttQ103 aggreg: inhibitors of mutant huntingtin aggregate formation in PC12 cells; PC12 HttQ103-GFP aggregates, Acumen cytometry, 40 h; Potency, µM (top dose mostly 46.1 µM), for inactives: at the top dose activity change, negative = inhibition, most hits filed as inhibitors; 220,000 tested, 1.1% active; AID 1688; also: % is scaled to controls: 0 for no effect and ±100 for the full control effect; nearly all actives have a fitted effect of over 60% in size
#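 PC12 cells with ecdysone-inducible HTT exon1 Q103-GFP, induced by 100 nM tebufenozide, given compounds in a concentration series. GFP aggregates (1–25 um, 6 SD above background) counted in lysates by laser-scanning cytometry, 488 nm excitation.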
# * marks the source's active call; other numbers are inactive results; ? = inconclusive; . = not tested or not shown; [ ] = dose if it differs, or a comment. Compounds with a hit are over-represented: about 1.8% of the library has one in this group of screens. Unless noted, calls follow the shape of the dose curve; as a rule, active = well fitted curve in the direction sought with a large enough effect; inconclusive = small, poorly fitted or top-dose-only effect, or another doubt; inactive = no such curve, though single readings can be large; an effect the other way counts as inactive or inconclusive. Potency is read from the fitted curve at half-maximal effect.
SMILES,HTT cytoprotect,JMJD2E inh,L3MBTL1 inh,HttQ103 aggreg
COC(=O)c1cnn2c(C)c(Cc3cccc(F)c3)c(C)nc12,-9%,3.5µM*,31%,-1%
O=C1NCN(c2ccccc2)C12CCN(CCCC(c1ccc(F)cc1)c1ccc(F)cc1)CC2,?,-1%,?,14µM*
CCCCC[n+]1cccc2c3ccccc3ccc21,-97%,?,.,2.5µM*
O=C(Nc1cccc(F)c1)N1CCCC2(CCNCC2)C1,-6%,.,.,.
O=c1cc(-c2ccco2)oc2c1ccc1ccccc12,-9%,?,.,?
CCCCN(CC)S(=O)(=O)c1ccc(C(=O)Nc2nnc(-c3cccs3)o2)cc1,-1%[10 µM],25µM*,.,-9%[9.22 µM]
Cc1ccc(C)c(CSCC(=O)NCc2cccs2)c1,3.5µM*,4%,.,7%
C=CCC(C)(O)c1ccc(OC)cc1 (stereo not drawn),-30%,-3%,.,.
Cc1cc(O)c(C)c2c1CC[C@H]1[C@H](C)C(=O)O[C@H]21,-14%,0%,.,.
CCCC(=O)N1CCN(c2ccc(NC(=O)c3ccc([N+](=O)[O-])o3)cc2)CC1,-73%,-7%,-8%,22µM*
CC(C(=O)N1CCCCC1)N1C(=O)c2ccccc2C1=O (stereo not drawn),3%,5%,.,32µM*
COc1ccc(/C=C/C(=O)NCc2ccccn2)cc1,-36%[0.074 µM],0%,-5%,-9%
Cc1cccc(-n2ncc3c(NCc4cccs4)ncnc32)c1,-29%,?,8%,11µM*
Cc1cc(=O)n(CCc2ccccc2)c(O)c1C#N,-14%[10 µM],11µM*,-28%,-15%
COC(=O)c1ccc(=O)c2nc3/c(=C/O)c(O)cc(=O)c3[nH]c12,4%[10 µM],8.9µM*,.,1%[9.22 µM]
COC(=O)c1cc2c(-c3ccccc3)cc3ccccn3c-2c1C(=O)OC,-10%,-1%,.,-28%
N#CC1=C(S)N(c2ccccc2)C(c2ccc(-c3ccc(Cl)c(Cl)c3)o2)NC1=O (stereo not drawn),-9%[10 µM],25µM*,.,9%[9.22 µM]
C=CCc1cccc(/C=N/NC(=O)CNc2cccc3ccccc23)c1O,-13%[10 µM],4%,-9%,25%
Cc1cc(C)c2nc(SC3CCOC3=O)cc(C)c2c1 (stereo not drawn),0%[10 µM],5%,16%,-12%
CCOc1ccc(/C=N/NC(=S)NC2CC3CCC2C3)cc1 (stereo not drawn),4%[10 µM],-6%,-4%,-7%[9.22 µM]
Cc1c(Cl)cccc1N=Cc1ccc([N+](=O)[O-])s1,-104%,22µM*,?,?
O=C(NC(c1ccccc1)c1cc(Cl)c2cccnc2c1O)c1cccnc1 (stereo not drawn),-88%[10 µM],-4%,8%,4µM*
CCCC(=O)O[C@]1(C(=O)COC(C)=O)CC[C@H]2C3C[C@H](F)C4=CC(=O)C=CC4(C)[C@@]3(F)[C@@H](O)CC21C (stereo partly drawn),7%,.,.,8%
COc1ccc(/C=C/N(CCc2ccc(OC)c(OC)c2)C(=O)c2ccccn2)cc1,0%[10 µM],.,.,.
COC(=O)c1ccc(C(NC(=O)OCc2ccccc2)/C(=C/[C@@H](C)C(=O)NCC2CC2)c2cccnc2)cc1 (stereo partly drawn),15%,1%,.,.
SMILES,HTT cytoprotect,JMJD2E inh,L3MBTL1 inh,HttQ103 aggreg
COc1ccc(CCN(C)CCC[C@@](C#N)(c2cc(OC)c(OC)c(OC)c2)C(C)C)cc1OC,-6%[1.9 µM],.,.,.
CCNc1ncc2nc(-c3ccc(F)cc3)c(=O)n(-c3ccccc3)c2n1,-8%,.,.,.
CCCCN(CCCC)C(=S)N/N=C/c1c(C)[nH]n(-c2ccccc2)c1=O,-112%,?,-8%,11µM*
CCOc1ccc(C(=O)N/N=C/c2cccc3cccnc23)cc1,-64%,?,?,3.5µM*
CC(=O)Nc1ccc(-n2c(=O)c3ccccc3c3ccccc3c2=O)cc1,2%[10 µM],?,5%,-12%[9.22 µM]
COc1ccc2[nH]cc(CCNc3ncncc3-c3ccccc3C(F)(F)F)c2c1,-82%,.,.,.
COc1ccc2c(c1)[C@]1(C)CCC(=O)C[C@H]1CC2,.,-27%,.,.
O=C(Nc1nc(-c2ccccn2)cs1)c1ccc(Cl)s1,-95%[10 µM],?,?,0.89µM*
O=C1c2c(O)cc(O)cc2O[C@H](c2ccc(O)c(O)c2)[C@H]1O,.,20µM*,.,.
O=C(Nc1nc(-c2cccs2)c(C(=O)C(F)(F)F)s1)c1ccco1,6%,-4%,-1%,-6%
CCc1ccc(OCc2ccccc2C(=O)Nc2ccc3nc(C)cc(N)c3c2)cc1,-350%,.,.,.
COCCCn1c(=O)c2ccccc2n(Cc2ccccc2)c1=O,.,.,-2%,.
CS(=O)(=O)NNC(=O)CN1C(=O)C2C3C=CC(C3)C2C1=O (stereo not drawn),-15%,1%,.,0.032µM*
O=C(O)c1ccc(CO)o1,-2%,.,.,.
COCCn1c(=O)c(-c2cccc(C#N)c2)nc2cnc(N3CCN(C)CC3)nc21,-13%,.,.,.
Cc1cc(Cl)nc(-n2nc(C)cc2C)n1,-1%[10 µM],-2%,14%,?
O=C1CC(c2ccco2)CC(O)=C1C=NCCN1CCNCC1 (stereo not drawn),-1%,?,-3%[11.4 µM],-15%
COc1ccccc1CNc1cc(-c2ccccc2Cl)ncn1,-19%,.,.,.
OCC1OC(c2ccccc2)C=CC1Oc1cc(Cl)cc(Cl)c1 (stereo not drawn),-43%[10 µM],.,.,.
O=C(NNC(=S)NC1CCCCC1)c1cccs1,33%[10 µM],-4%,-10%,3%
CCc1cc(C(=O)c2ccc(C)cc2)c(NC(=O)CCl)s1,3%[10 µM],-7%,35µM*,26%
CC1CC2OC2/C=C\C=C/C(=O)Cc2c(Cl)c(O)cc(O)c2C(=O)O1 (stereo not drawn),-52%,.,.,.
Cc1nc2c(C(=O)O)cnn2c(C)c1Cc1ccccc1F,25%[1.9 µM],?,7%,4%
CO[C@@H]1COC(=O)C/C=C\[C@@H](C)[C@H](OC)COC(=O)[C@H](COCc2ccccc2)NC(=O)C/C=C\[C@H]1C,3.2µM*,.,.,.
COc1ccc2c(c1OC)C(=O)OC2CC(=O)c1ccc(O)c(O)c1 (stereo not drawn),-8%,14µM*,.,4%[9.22 µM]
COc1ccc(C(=O)c2ccccc2)c(O)c1O,.,22µM*,.,.
Cc1oc(=O)oc1CN1CCN(c2cc3c(cc2F)c(=O)c(C(=O)O)c2n3C(C)S2)CC1 (stereo not drawn),?,.,.,16%
Cc1ccc(NC2c3ncccc3C(=O)N2c2ccccc2C)cc1C (stereo not drawn),-9%,14µM*,?,11%
O=C(Nc1nc(-c2ccccn2)cs1)c1cc2ccccc2o1,-77%,?,20µM*,?
